Compound activity as filed in PubChem.
A selection: hits, their analogues and other compounds. The true share with any hit is near 2.4%.
Apoferritin bind = binds horse apoferritin like a general anesthetic | apoferritin/1-aminoanthracene competitive binding, fluorescence | Potency, µM (doses to about 77.5 µM), usual class: inhibitors | 350,000 compounds, 0.074% hits | AID 485281; further: nearly all actives have a fitted effect of over 20% in size
Target sequence (P02791 2-175 limits assumed): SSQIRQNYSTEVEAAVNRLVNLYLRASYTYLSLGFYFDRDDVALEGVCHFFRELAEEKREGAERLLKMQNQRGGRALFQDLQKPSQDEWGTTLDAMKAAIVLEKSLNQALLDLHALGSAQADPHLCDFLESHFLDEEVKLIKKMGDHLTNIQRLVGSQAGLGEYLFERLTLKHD
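10 uM apoferritin + 50% sat. 1-AMA, PBS; cpd 10 min RT; Ex380/Em535 endpoint; normalized to free probe vs complex; 4-param Hill fit; propofol titration as pos. ctrl.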
ATXN2 expr inh = reduces ATXN2 reporter expression in HEK-293 cells. HEK-293 ATXN2-luciferase reporter, luminescence, 24 h. Potency, µM (titrated, usually from 57 µM), hits mostly inhibitors. 360,000 compounds, 0.72% hits; further: nearly all actives have a fitted effect of over 55% in size
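ATXN2-luciferase reporter cells (luciferase flanked by upstream and downstream ATXN2 gene portions) were treated 24 h at 37 °C with compounds at up to 57 uM. SteadyGlo luminescence gave expression; GF-AFC fluorescence gave viability.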
S2 tox = viability counter-screen for ATXN expression inhibitors; S2 cells (HEK-293 line with an ATXN2-luciferase reporter) viability, CellTiter-Fluor protease fluorescence, 24 h; Potency, µM (titrated, usually from 56.7 µM), most hits filed as cytotoxic; 400,000 compounds, 0.49% hits; further: nearly all actives have a fitted effect of over 40% in size
TGFb inhibitor = inhibitors of TGF-b signaling | HepG2 CAGA-GFP TGF-b/SMAD3 reporter, GFP fluorescence, 18 h; TGF-beta stimulated, 500 pg/mL final | Potency, µM (series often up to 46.1 µM), most hits filed as inhibitors | 410,000 compounds, 1.2% hits | AID 588855; further: nearly all actives have a fitted effect of over 65% in size
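First, reporter cells (HEPG2 CAGA-GFP) rested 2 h at 37 degrees C. Next, compounds were pinned in and TGF-beta added to 500 pg/mL final. After 18 h, GFP was imaged per cell and summed per well.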
HepG2 tox = counter-screen for TGF-b inhibitors: cytotoxicity in HepG2 cells; HepG2 CAGA-GFP viability, ATP luminescence, 18 h; Potency, µM (titrated, usually from 46.1 µM), usual class: cytotoxic; 410,000 compounds, 0.76% hits; AID 588856
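CellTiter-Glo luminescence gave cytotoxicity after 18 hours at 37 degrees C. The cells were HepG2 CAGA-GFP in 1% FBS DMEM, stimulated with 500 pg/mL TGF-beta after compound addition. %Activity was normalised to no-cell wells (complete cell-killing) and DMSO (no toxicity), and curves were fitted and classified.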
Hits are given with their value; ! = a repeat was not active; [ ] = remark or other dose. The call rests on the fitted dose curve; in most records, active means well fitted curve in the direction sought with a large enough effect; inconclusive means small, poorly fitted or top-dose-only effect, or another doubt; inactive means no such curve, though single readings can be large; an effect the other way counts as inactive or inconclusive.

`Cc1ccc(CNC(=O)C2CCC(CNS(=O)(=O)c3ccc4c(c3)CCCC(=O)N4)CC2)cc1` (stereo not given) gave Apoferritin bind inactive, ATXN2 expr inh inactive, S2 tox inactive, TGFb inhibitor inconclusive and HepG2 tox inactive.
Cc1c(C(=O)NCC2CCCN(C)C2)cnn1-c1ncc2c(n1)-c1ccccc1CCC2 (stereo not given) was read as S2 tox inactive.
Screening CCN(CC)CCNCc1cc(Br)ccc1OCC(=O)NCc1ccccc1 returned Apoferritin bind inactive, S2 tox inactive, TGFb inhibitor inactive and HepG2 tox inactive.
CC1CC(C)CN(CCCNC(=O)c2ccc3c(c2)N(Cc2ccccc2)C(=O)c2ccccc2S3=O)C1 (stereo not given) was read as Apoferritin bind inactive, S2 tox 28µM, TGFb inhibitor inconclusive and HepG2 tox inactive.
For O=C1c2[nH]nc(-c3ccccc3O)c2C(c2cccc(OCc3ccccc3)c2)N1CCO (stereo not given) the results were Apoferritin bind inactive, TGFb inhibitor inactive and HepG2 tox inactive.
CCOC(=O)CCN1C(=O)[C@H]2[C@H]3[C@H](O)[C@H](O)C/C(=N/OC/C=C(\C)CCC=C(C)C)[C@@H]3CC[C@@H]2C1=O was read as Apoferritin bind inactive[15.3 µM].
`NS(=O)(=O)c1cccc2c1C(=O)c1cccc(O)c1C2=O` gave ATXN2 expr inh 3.1µM.
CC(C)(C)n1ncc2c(=O)n(Cc3cccc(F)c3)cnc21 was read as TGFb inhibitor inactive and HepG2 tox inactive.
`Cc1ccc(Cl)cc1N1CCN(C(=O)c2cc(S(=O)(=O)N3CCC(C)CC3)cn2C)CC1` gave Apoferritin bind inactive, ATXN2 expr inh inactive, S2 tox inactive, TGFb inhibitor 7.1µM and HepG2 tox inactive.
For C=C1C(=O)OC2C1C(OC(=O)C(C)=CC)CC(=C)C1C(O)C3OC3(C)C21O (stereo not given) the results were ATXN2 expr inh inactive, S2 tox inactive, TGFb inhibitor inactive and HepG2 tox inactive.
Screening COc1cccc(NC(=O)N2CCN(c3nc(-c4cccc(OC)c4)cs3)CC2)c1 returned Apoferritin bind inactive, S2 tox 14µM, TGFb inhibitor inconclusive and HepG2 tox inactive.
CC1C(=O)N(Cc2cn(Cc3ccco3)nn2)CCS(=O)(=O)N1Cc1ccc(-c2ccccc2Cl)cc1 (stereo not given) was read as ATXN2 expr inh inactive, S2 tox 11µM, TGFb inhibitor inconclusive and HepG2 tox inactive.
`Cc1ccc2c(c1)c(=O)c1ccccc1n2CCCC(=O)Nc1ccc(Cl)c(Cl)c1` gave Apoferritin bind inactive, ATXN2 expr inh inactive, S2 tox inactive, TGFb inhibitor inconclusive and HepG2 tox inactive.
Cc1cccc(/C=C/C(=O)c2ccc(NC3=NCCCS3)cc2)c1 was read as Apoferritin bind inconclusive, S2 tox 10µM, TGFb inhibitor inconclusive and HepG2 tox inactive.
`COc1ccc(CN2[C@@H](CC(C)=O)c3ccc(/C=C/C(C)=O)cc3S2(=O)=O)cc1` gave ATXN2 expr inh inconclusive, S2 tox inconclusive, TGFb inhibitor inconclusive and HepG2 tox 11µM!.
`COc1cc2c(cc1CC=C(C)C)C(=O)C[C@@H](c1ccc(O)cc1)O2` gave Apoferritin bind inactive.
For O=C(NCc1ccccc1Cl)c1cnc2sc(N3CCOCC3)nn2c1=O the results were Apoferritin bind inactive, ATXN2 expr inh inactive, S2 tox inactive, TGFb inhibitor inactive and HepG2 tox inactive.
`CC1=NN(c2ccc(C)c(C)c2)C(=O)/C1=C\C=C\c1ccc([N+](=O)[O-])o1` gave Apoferritin bind inactive, ATXN2 expr inh inconclusive, S2 tox 3.2µM, TGFb inhibitor 10µM and HepG2 tox inactive.
For c1ccc(-c2nnnc3ccccc23)cc1 the results were Apoferritin bind inactive, ATXN2 expr inh inactive, S2 tox inactive, TGFb inhibitor inconclusive and HepG2 tox inactive.
CCCn1nnnc1NC(=O)c1ccc2ccccc2c1 was read as Apoferritin bind inactive, ATXN2 expr inh inconclusive, S2 tox inconclusive, TGFb inhibitor inactive and HepG2 tox 13µM.
C#CCN(C[C@@H]1[C@@H](OC(=O)NCC2CCCCC2)[C@@H](OC(=O)NCC2CCCCC2)Cn2c(=O)ccc(=O)n21)S(=O)(=O)c1ccc(C)cc1 was read as ATXN2 expr inh 3.5µM, S2 tox 3.5µM, TGFb inhibitor 7.1µM and HepG2 tox inactive.
For CCc1c(C2(O)CCCCC2)[nH]c2cc(C(F)(F)F)ccc12 the results were Apoferritin bind inconclusive, ATXN2 expr inh inconclusive, S2 tox 32µM, TGFb inhibitor inconclusive and HepG2 tox 14µM.
`CC(/C=C/C=C/c1ccccc1)=N/NC(=O)c1ccc2c(c1)OCCO2` gave Apoferritin bind inactive, ATXN2 expr inh inactive, S2 tox inactive, TGFb inhibitor inactive and HepG2 tox 11µM.
Screening COc1ccc(Cl)cc1NC(=O)NC1CCCCC1 returned Apoferritin bind inactive, ATXN2 expr inh inactive, S2 tox inactive, TGFb inhibitor inactive and HepG2 tox inactive.
For Cc1ccc(CN(Cc2cc3cc(C)ccc3[nH]c2=O)Cc2nnnn2Cc2ccccc2)cc1 the results were TGFb inhibitor inactive and HepG2 tox inactive.
For CO[C@@H]1COC(=O)[C@H]2CCCN2C(=O)C/C=C\[C@@H](C)[C@H](OC)COC(=O)[C@H]2CCCN2C(=O)C/C=C\[C@H]1C the results were Apoferritin bind inactive[15.3 µM].
Screening C=CCOC(=O)C1=C(C)NC(C)=C(C(=O)OCC=C)C1/C=C/c1ccccc1 returned Apoferritin bind inactive, ATXN2 expr inh inactive, S2 tox inactive, TGFb inhibitor inconclusive and HepG2 tox 13µM.
For Cc1[nH]nc2ccc(-c3cncc(OC[C@@H](N)Cc4ccccc4)c3)cc12 the results were ATXN2 expr inh 3.06µM.
For Cc1oc(-c2ccccc2NS(C)(=O)=O)nc1CN(C)Cc1ccc(Cl)cc1 the results were S2 tox inactive.
Screening Cn1c(CC(=O)Nc2ccccc2F)nnc1SCC(=O)Nc1ccccc1Br returned Apoferritin bind inactive, ATXN2 expr inh inactive, S2 tox inactive, TGFb inhibitor inactive and HepG2 tox 11µM.
For c1ccc2nccnc2c1 the results were TGFb inhibitor 2.8µM and HepG2 tox 4µM.
